Screens (PubChem BioAssay)
HepG2 tox: HepG2 cytotoxicity, counter-screen for TGF-b inhibitors | HepG2 CAGA-GFP viability, ATP luminescence, 18 h | Potency, µM (doses to about 46.1 µM), without a hit: at the top dose activity change, negative = cytotoxicity, usual class: cytotoxic | 0.76% of 410,000 active | AID 588856; note: potency is the fitted concentration of half-maximal effect
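CellTiter-Glo luminescence gave cytotoxicity after 18 hours at 37 degrees C. The cells were HepG2 CAGA-GFP in 1% FBS DMEM, stimulated with 500 pg/mL TGF-beta after compound addition. %Activity was normalised to no-cell wells (complete cell-killing) and DMSO (no toxicity), and curves were fitted and classified.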
IL-1B inflam inh: inflammasome signaling inhibition, IL-1 beta readout; THP-1 LPS/ATP IL-1B secretion, AlphaLISA, 16 h; hits give low values; AID 743279; 4.7% of 360,000 active; activity change, % at 57.5 µM; in the data active = activity change below about -50%; inconclusive = mostly about -30% to -49%; note: % is set by controls: 0 for no effect and ±100 for the full control effect
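THP-1 cells pretreated 1 hr with compounds (up to 57.5 uM final), then stimulated with LPS (250 ng/mL final) plus ATP (1.25 mM final); secreted IL-1B measured by AlphaLISA after 16 hr, decreased signal indicating inhibition.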
TGFb inhibitor: blocks TGF-b signaling; HepG2 CAGA-GFP TGF-b/SMAD3 reporter, GFP fluorescence, 18 h; TGF-beta stimulated, 500 pg/mL final; Potency, µM (doses to about 46.1 µM), for the others: at the top dose activity, negative = inhibition, most hits filed as inhibitors; 1.2% of 410,000 active; AID 588855; note: potency is the fitted concentration of half-maximal effect; % is set by controls: 0 for no effect and ±100 for the full control effect; nearly all actives have a fitted effect of over 65% in size
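Smad-responsive CAGA-GFP expression was quantified in HEPG2 cells exposed to compounds and 500 pg/mL final TGF-beta for 18 h at 37 degrees C; unstimulated wells defined full inhibition.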
TDP1 cell CPT: DT40-hTDP1 cell growth loss with CPT; chicken DT40 Tdp1-/-;hTDP1 cells + 20 nM CPT, ATP luminescence, 48 h; Potency, µM (top dose mostly 46.2 µM), for the others: at the top dose activity change, negative = growth inhibition, usual class: inhibitors; 12% of 420,000 active; note: potency is the fitted concentration of half-maximal effect; % is set by controls: 0 for no effect and ±100 for the full control effect; nearly all actives have a fitted effect of over 55% in size
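Cell growth measured by CellTiter-Glo luminescence after a minimum 48 h, 37 C compound exposure with 20 nM CPT in Tdp1-knockout DT40 cells stably expressing hTDP1, seeded 400/well; qHTS titration format.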
TDP1 inh: inhibitors of human tyrosyl-DNA phosphodiesterase TDP1; recombinant TDP1, AlphaScreen DNA substrate cleavage; Potency, µM (top dose mostly 130 µM), inactives show at the top dose activity change, negative = inhibition, hits mostly inhibitors; 0.28% of 350,000 active; note: potency is the fitted concentration of half-maximal effect; % is set by controls: 0 for no effect and ±100 for the full control effect; nearly all actives have a fitted effect of over 40% in size
Target sequence (Q9NUW8 whole entry, looked up): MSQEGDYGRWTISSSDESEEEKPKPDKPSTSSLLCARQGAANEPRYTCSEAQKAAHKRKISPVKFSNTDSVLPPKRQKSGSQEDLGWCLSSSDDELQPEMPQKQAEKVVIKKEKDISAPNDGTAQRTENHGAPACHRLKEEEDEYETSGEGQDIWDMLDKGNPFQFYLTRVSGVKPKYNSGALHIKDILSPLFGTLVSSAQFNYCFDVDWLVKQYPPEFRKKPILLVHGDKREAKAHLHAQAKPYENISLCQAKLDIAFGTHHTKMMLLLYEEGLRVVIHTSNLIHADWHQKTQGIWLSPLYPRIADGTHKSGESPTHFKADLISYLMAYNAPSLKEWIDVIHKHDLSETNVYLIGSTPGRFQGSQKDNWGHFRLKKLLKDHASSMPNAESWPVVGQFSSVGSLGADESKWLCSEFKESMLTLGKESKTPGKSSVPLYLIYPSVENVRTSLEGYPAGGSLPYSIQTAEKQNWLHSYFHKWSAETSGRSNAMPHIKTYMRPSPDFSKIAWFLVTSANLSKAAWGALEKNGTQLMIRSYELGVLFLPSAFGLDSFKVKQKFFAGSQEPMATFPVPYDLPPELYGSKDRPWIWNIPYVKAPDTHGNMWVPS
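Signal: AlphaScreen proximity between streptavidin donor and anti-FITC acceptor beads on intact substrate. Reaction: Tdp1 1 nM, substrate 15 nM final, 5 min RT after 15 min compound preincubation.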
DT40 TDP1 no CPT: qHTS for Inhibitors of human tyrosyl-DNA phosphodiesterase 1 (TDP1): qHTS in cells in absence of CPT; 15% of 420,000 active; DT40 Tdp1-/- hTDP1 cells, no CPT, ATP luminescence, 48 h; Potency, µM (series often up to 46.2 µM), for the others: at the highest dose activity change, negative = growth inhibition, most hits filed as inhibitors; note: potency is the fitted concentration of half-maximal effect; % is set by controls: 0 for no effect and ±100 for the full control effect; nearly all actives have a fitted effect of over 55% in size
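Growth kinetics read by CellTiter-Glo luminescence after ≥48 hr at 37 °C. Cells: DT40 Tdp1-/- stably carrying human TDP1, 400 per well, compound exposure in the absence of CPT (DMSO vehicle).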
The depositor's hits bear a star; i = inactive; ? = inconclusive; nt = no result shown; ! = a repeat was not active; [ ] = another dose, or the depositor's remark. Only some compounds are listed: those with a hit (about 19% of all), similar ones and a draw of the others. Unless noted, calls come from the whole dose curve; as a rule, active = well fitted curve in the direction sought with a large enough effect; inconclusive = small, poorly fitted or top-dose-only effect, or another doubt; inactive = no such curve, though single readings can be large; an effect the other way counts as inactive or inconclusive.

SMILES	HepG2 tox	IL-1B inflam inh	TGFb inhibitor	TDP1 cell CPT	TDP1 inh	DT40 TDP1 no CPT
O=C(Nc1ccc(N2CCOCC2)cc1)C1CCN(S(=O)(=O)c2cccc(C(F)(F)F)c2)CC1	-24%	26	1%	?	nt	?
CC(C)[C@H]1C(=O)N2CCC[C@H]2[C@]2(O)O[C@](NC(=O)[C@@H]3C[C@@H]4c5cccc6[nH]cc(c56)C[C@H]4N(C)C3)(C(C)C)C(=O)N12	nt	nt	nt	?	nt	19µM*
C[C@H]1O[C@H](O[C@H]2[C@H](O)[C@@H](O)[C@@H](O)[C@H](O)[C@@H]2O)[C@@H](N)C[C@@H]1NC(=N)C(=O)O	nt	nt	nt	-8%	-19%[56.1 µM]	-17%
COc1ccc(CN2Cc3cc(-c4ccccc4)ccc3-n3nncc3C2)cc1	-30%	-28	?	?	nt	?
COc1nc(NC(C)C)nc(N(C#N)CN2C(=O)c3ccccc3S2(=O)=O)n1	-11%	?	?	23µM*	9%	-82%
COC(=O)C1=C(c2cccc(Cl)c2)C[C@@H]2CC[C@H]1N2C(=O)N1CCCC1	-23%	5	?	8.2µM*	1%	7.3µM*
O=C(OC1CCN(CCCl)CC1)C(c1ccccc1)c1ccccc1	-13%	-71*	1%	16µM*	7%[56.1 µM]	?
CCOc1cc(CNCCc2c[nH]c3ccccc23)cc(Cl)c1OCC	-117%	-97*	?	16µM*	9%	18µM*
Cc1nc(N)sc1CCN	nt	nt	nt	?	15%	-7%
COc1cc2c(c3oc4cccc(O)c4c(=O)c13)C1C=CO[C@@H]1O2 (stereo partly drawn)	nt	nt	nt	nt	3%	nt
FC(F)(F)c1ccc2c(c1)nnn2C1CCN(Cc2nnnn2Cc2ccccc2)CC1	-23%	?	1%	?	0%	?
O=C(CCN1CCN(CCO)CC1)N1c2ccccc2Sc2ccc(C(F)(F)F)cc21	-22%	?	-8%	?	8%	23µM*
C[C@H]1CO1	nt	nt	nt	nt	4%	nt
CCCCOP(=O)(c1ccc(N(C)C)cc1)C(Nc1ccccc1)c1ccccc1 (stereo not drawn)	-95%	-96*	16µM*	15µM*	6%	21µM*
CC(C)(C)OC(=O)N1CCCC(C(=O)Nc2cccc(C(=O)NCCc3ccccc3)c2)C1 (stereo not drawn)	-5%	10	0%	15µM*	nt	21µM*
OC(CN1CCC(c2c[nH]c3ccccc23)CC1)C(F)(F)F (stereo not drawn)	-19%	-18	4%	-13%	nt	-29%
Cc1cccc(C)c1[N+](=O)[O-]	nt	nt	nt	nt	19%	nt
O=C1CN=C(c2ccc[nH]2)c2cc(Cl)ccc2N1	1%	5	-5%	0.16µM*	nt	0.033µM*
Cc1ccc(C(=O)Nc2nc3ccccc3n2CCN2CCCC2)cc1	-8%	-14	13%	15µM*	11%	13µM*
c1ccc(-c2ccc(-c3[nH]ncc3CN3CCC(N4CCSCC4)CC3)cc2)cc1	-25%	-19	-2%	?	4%	?
COc1ccc(CCNC(=O)c2ccc3c(c2)N=C(C)c2cc(C)ccc2S3)cc1OC	-30%	nt	?	?	8%	15µM*
CN(C)c1ccc(/C=C/C=C/c2sc3ccccc3[n+]2C)cc1	-20%	-90*	8.9µM*	0.92µM*	-3%	0.13µM*
O=C1Nc2ccc(Cl)cc2C(c2ccccc2Cl)=NC1O (stereo not drawn)	nt	nt	nt	?	7%	-95%
CN(C)[C@@H]1C(=O)C(C(N)=O)=C(O)[C@@]2(O)C(=O)C3=C(O)c4c(O)cccc4[C@@](C)(O)[C@H]3[C@H](O)[C@@H]12	-3%	4	10%	7.3µM*!	nt	5.8µM*!
CN(C)c1ccc(/C=C2/C(=O)NC(=O)N(Cc3ccco3)C2=O)cc1	10%	-11	?	-17%	28µM*	-17%
SMILES	HepG2 tox	IL-1B inflam inh	TGFb inhibitor	TDP1 cell CPT	TDP1 inh	DT40 TDP1 no CPT
CCOc1ccc2nc(NC(=O)c3cccn(Cc4ccccc4C)c3=O)sc2c1	-6%	nt	-12%	2%	9%	2%
Cc1ccc(NC(=O)Nc2cc3c(cc2N2CCCCC2)n(C)c(=O)n3C)cc1Cl	-9%	nt	?	16µM*	5%	7.3µM*
C=C[C@@H]1CN2CC[C@H]1C[C@H]2[C@H](O)c1ccnc2ccccc12	nt	nt	nt	nt	-2%	nt
COc1ccc(C#Cc2ccc3c(c2)O[C@H](CN(C)C(C)=O)[C@H](C)CN([C@@H](C)CO)S3(=O)=O)cc1	4%	22	-3%	23µM*	nt	15µM*
COc1cc(C#Cc2c(-c3cncn3C)n(C)c3ccc(-c4cnc(N5CCOCC5)nc4)cc23)cc(OC)c1	-16%	?	-19%	16µM*	4%	12µM*
CC(=O)c1cn(CC(=O)NCCc2c[nH]c3ccccc23)c2ccccc12	-20%	50	-26%	16µM*	nt	23µM*
COc1ccc(N2C(=O)/C(=C/c3cccs3)C(=O)NC2=S)cc1	-10%	3	-7%	5.2µM*	-5%	3.7µM*
COC(C(=O)C(O)C(C)O)C1Cc2cc3cc(OC4CC(OC5CC(O)C(OC)C(C)O5)C(OC(C)=O)C(C)O4)c(C)c(O)c3c(O)c2C(=O)C1OC1CC(OC2CC(OC3CC(C)(O)C(OC(C)=O)C(C)O3)C(O)C(C)O2)C(O)C(C)O1 (stereo not drawn)	nt	nt	nt	nt	13%	nt
CCC1(c2ccccc2)C(=O)NC(=O)N(C(=O)c2ccccc2)C1=O (stereo not drawn)	nt	nt	nt	-19%	9%	-21%
COc1ccc(CCNC(=O)c2c(N)n(CCN3CCOCC3)c3nc4ccccc4nc23)cc1OC	-49%	?	?	15µM*	2%	13µM*
Cc1ccc(OCC(=O)Nc2ccc(Cl)cc2C(=O)c2ccccc2)cc1	-1%	0	16%	-4%	-2%[12.3 µM]	-23%
